# FBPA Giardia inh = qHTS Assay for Inhibitors of Fructose-1,6-bisphosphate Aldolase from Giardia Lamblia; A8B2U2; purified Giardia FBPA; Potency, µM (highest dose often 59.6 µM), for the others: top-dose activity, negative = inhibition, actives largely listed as inhibitors; 0.71% of 290,000 active; AID 2451, 2010; further: potency means the concentration at half of the fitted maximal effect; nearly all actives have a fitted effect of over 55% in size
# Target sequence (A8B2U2 whole entry, looked up): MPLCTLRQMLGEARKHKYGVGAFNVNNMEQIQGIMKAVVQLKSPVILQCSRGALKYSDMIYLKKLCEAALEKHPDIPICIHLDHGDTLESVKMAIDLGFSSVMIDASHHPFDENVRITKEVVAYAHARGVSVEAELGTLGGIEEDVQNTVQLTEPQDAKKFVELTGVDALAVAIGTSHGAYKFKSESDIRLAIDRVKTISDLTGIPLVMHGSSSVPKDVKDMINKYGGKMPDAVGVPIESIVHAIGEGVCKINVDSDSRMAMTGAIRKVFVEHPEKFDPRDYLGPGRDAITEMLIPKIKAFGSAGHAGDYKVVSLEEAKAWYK
#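 40 nM FBPA preincubated 10 min at RT with compound (up to 57.5 uM final), then substrate plus GAPDH/TPI/NAD/arsenate coupling and diaphorase/resazurin added. Fluorescence read after 20 min at RT, 525/598 nm.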
# LASV entry inh = qHTS for Inhibitors of binding or entry into cells for Lassa Virus. Lassa virus pseudotype entry inhibition, cell reporter. Potency, µM (titrated, usually from 37.9 µM), for inactives: top-dose activity change, negative = inhibition, most hits filed as inhibitors. 1.2% of 300,000 active; calls by dose curve; tested in HEK293 cells; further: potency means the concentration at half of the fitted maximal effect; nearly all actives have a fitted effect of over 50% in size
# HCV inh = qHTS Assay for Inhibitors of Hepatitis C Virus (HCV). Potency, µM (top dose mostly 41.8 µM), for inactives: top-dose activity change, negative = inhibition, hits mostly inhibitors. Huh7.5.1 HCVcc-Cre infection, luciferase reporter, 44 h. 3.4% of 340,000 active. AID 651820, 2012; further: potency means the concentration at half of the fitted maximal effect
#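 Infectious HCV cell culture screen: compound-treated cells (1,000/well, pre-plated 4 h) are infected with HCVcc-Cre at roughly 0.5 moi and grown 44 h. Infection is quantified by luciferase signal after 15 min substrate incubation at room temperature.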
# HCMV antiviral = qHTS Assay for inhibitors of the human cytomegalovirus (HCMV) | HFF cells, HCMV-luciferase reporter, 72 h; hits give low values | activity change, negative = inhibition, % at 57.5 µM | 4.5% of 410,000 active | AID 1259415, 2018; in the data active means activity change below about -60%; inconclusive means no clear call, values can overlap the other calls; inactive means above about -39%
#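 Human foreskin fibroblasts infected with luciferase-reporter HCMV at MOI 1 PFU/cell, compounds at two doses. Luciferase measured 72 h post infection; normalized to buffer-only basal and Salinomycin (10uM) controls.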
# Marburg entry inh = qHTS for inhibitors of binding or entry into cells for Marburg Virus | Marburg virus pseudotyped entry inhibition, cell reporter | Potency, µM (series often up to 37.8 µM), inactives show top-dose activity change, negative = inhibition, hits mostly inhibitors | 1.8% of 300,000 active | AID 540276, 2011; calls by dose curve; tested in HEK293 cells; further: potency means the concentration at half of the fitted maximal effect
# FMDV antiviral = High Throughput Screening for Foot and Mouth Disease Virus Antivirals. FMDV antiviral cell-based qHTS. Potency, µM (titrated, usually from 57.9 µM), for inactives: at the top dose activity change, negative = inhibition, hits mostly inhibitors. 1.2% of 410,000 active. AID 1159524, 2015; calls by dose curve; tested in HEK293T cells; further: read-out not given here; potency means the concentration at half of the fitted maximal effect; nearly all actives have a fitted effect of over 45% in size
# * hit, by the source's call; ? = inconclusive; · = no result shown; ! = a repeat was not active; [ ] = remark or other dose. Rows were chosen to be rich in hits. Some 8.3% of all compounds tested hit in one or more screens of this group. Unless noted, the call rests on the fitted dose curve; in most records, active means well fitted curve in the direction sought with a large enough effect; inconclusive means small, poorly fitted or top-dose-only effect, or another doubt; inactive means no such curve, though single readings can be large; an effect the other way counts as inactive or inconclusive. On the % scale 0 is the no-effect control and ±100 the full control effect.
SMILES,FBPA Giardia inh,LASV entry inh,HCV inh,HCMV antiviral,Marburg entry inh,FMDV antiviral
CCCCC(O)(CCCC)C(=O)N/N=C(\C)c1ccc(Cl)cc1,3.1%,-44.3%[46.1 µM],-17.6%,-8.1,11.2µM*,-22.5%
Nc1ccc(O)c(C(=O)O)c1,3.54µM*,·,·,·,·,·
CCOC(=O)C1CCCN(C(=O)CCS(=O)(=O)c2cc3c(cc2Cl)NC(=O)CO3)C1 (centres undefined),·,23.5%[46.1 µM],·,0.9,·,-10.8%
O=C(OCC1CCCO1)c1ccc2c(c1)N(Cc1cccc(Cl)c1)C(=O)c1ccccc1S2(=O)=O (centres undefined),·,-6.0%[46.1 µM],·,13.3,·,-13.7%
COc1cc(OC)cc(-n2c(=O)c3ccccc3n(CC(=O)NCCc3ccc(OC)c(OC)c3)c2=O)c1,·,-4.2%[46.1 µM],·,-0.2,-28.5%[46.1 µM],-21.3%
COc1ccc(S(=O)(=O)Cc2ccc(C(=O)NC3CCC(C)CC3)o2)cc1 (centres undefined),-4.6%,?,-15.3%,-16.9,?,-13.6%
O=[N+]([O-])c1cccc(CSC2=NCCN2S(=O)(=O)c2ccccc2)c1,?,·,-28.8%,-74.4*,·,?
Cc1cc(N2CCN(C)CC2)nc2ccc(NC(=O)Nc3ccccc3Br)cc12,·,?,·,-94.7*,·,19.4%
COc1c(C)cc(C(=O)C2CCCN(Cc3c(C)n(C)n(-c4ccccc4)c3=O)C2)cc1C (centres undefined),5.3%,-5.8%,0.8%,-71.4*,?,4.0%
CN(C)CCC(c1ccc(Cl)cc1)c1ccccn1 (centres undefined),1.4%,-17.6%,?,-16.4,2.82µM*!,-6.9%
CCn1c(Cc2ccccc2)n[nH]c1=S,-6.3%,·,18.0%,-13.5,·,-5.1%
COc1ccc(/C=C/C(=O)c2cc(F)ccc2OC(=O)c2ccccc2OC)cc1OC,12.3%,?,?,-97.4*,?,8.91µM*
CCOC(=O)[C@@H](C)N1[C@H](C)[C@H](c2ccccc2)Oc2cc(Br)ccc2S1(=O)=O,·,·,·,·,4.45µM*,·
CCOc1ccc(NC(=O)CSc2ncc(-c3ccc(F)cc3)n2Cc2ccco2)cc1,-6.6%,·,10µM*,-27.0,·,-15.0%
O=c1c(-c2ccc(F)cc2)nc2cnc(Oc3cccc(Cl)c3)nc2n1C[C@H]1CCCO1,4.9%,·,·,·,·,5.9%
Cc1ccc(Cl)cc1N(C)C(=O)Cn1ncc2c([nH]c3ccccc32)c1=O,·,·,-16.4%,-69.2*,·,-4.2%
COc1ccccc1C(=O)NC1(C(F)(F)F)C(=O)Nc2c1c(=O)[nH]c(=O)n2-c1ccc(F)cc1 (centres undefined),·,-4.1%[46.1 µM],·,11.6,3.3%[46.1 µM],2.9%
c1ccc2sc(N3CCCN(Cc4nc(-c5cnccn5)no4)CC3)nc2c1,-3.9%,9.3%[46.1 µM],?,-78.6*,?,-19.1%
O=C(NC1CCCCC1)c1ccc(Cn2c(SCc3cccc(F)c3)nc3cccnc32)cc1,·,-0.6%[46.1 µM],·,?,·,-26.0%
Cc1oc2c(O)c(O)ccc2c(=O)c1-c1cnn(-c2ccccc2)c1,?,-9.3%,-19.5%,9.8,-1.4%,-30.7%
Cn1cnc(S(=O)(=O)N2CCC(C(=O)Nc3ccc(OC(F)(F)F)cc3)CC2)c1,·,18.0%[46.1 µM],·,-60.2*,·,-12.7%
CCN(C[C@H]1N[C@@](C)(C(=O)OC)[C@H]2C(=O)N(C)C(=O)[C@@H]12)C(=O)Nc1ccc(OC)cc1,·,·,2.51µM*,45.8,·,-11.4%
CC(NC(=O)c1cccnc1)c1nnc2n1CCN(Cc1ccc(-c3ccccc3)cc1)CC2 (centres undefined),·,·,·,·,·,-9.8%
CCc1ccc2[nH]c(=O)c(C(c3nnnn3CC3CCCO3)N3CCCc4ccccc43)cc2c1 (centres undefined),?,-25.4%,-5.9%,-30.9,9.2µM*,13.5%
O=C1N[C@@H](Cc2ccccc2)C(=O)N2[C@H]1CSCCS2(=O)=O,·,-20.4%[46.1 µM],·,0.6,·,·
SMILES,FBPA Giardia inh,LASV entry inh,HCV inh,HCMV antiviral,Marburg entry inh,FMDV antiviral
O=C(Nc1ccc(OCC(F)(F)C(F)F)c(C(F)(F)F)c1)c1ccccc1,·,-15.6%,10µM*,-39.3,-20.1%,?
CCOC(=O)C1=C(CN2CCN(c3ccc(OC)cc3)CC2)NC(=O)NC1c1ccc(Cl)cc1 (centres undefined),·,?,·,?,?,0.0%
CCC(C(=O)NCC1CCCO1)N(Cc1ccc(F)cc1)C(=O)CNS(=O)(=O)c1ccccc1 (centres undefined),·,-2.2%,7.1%,-70.6*,-2.6%[46.1 µM],23.1%
COc1ccc(NC(=O)CCc2ccccc2)cc1S(=O)(=O)N1CCCCC1,·,-18.3%,-12.5%,?,?,-22.8%
COC(=O)c1cccnc1-n1c(=O)c2cccnc2n(CC(=O)Nc2ccccc2F)c1=O,·,0.9%[46.1 µM],·,9.4,-0.3%[46.1 µM],0.7%
CC(C)c1ccc(/C=C/C(=O)NC(=S)NN2CCOCC2)cc1,·,·,3.8%,-98.0*,·,-5.0%
CCOC(=O)c1[nH]c(C)c(C(=O)OCc2ccccc2F)c1C,-15.0%,5.62µM*,3.16µM*,-19.2,?,3.6%
CCOC(=O)N1CCC(NC(=O)c2ccc3c(c2)sc2nc(-c4ccccc4)cn23)CC1,2.3%,?,?,·,11.2µM*,?
CCCCNC(=O)C1CCC(CNc2nc(=S)[nH]c3ccccc23)CC1 (centres undefined),-4.3%,-19.2%,-0.1%,30.1,-22.7%,-9.0%
O=C(/C=C/c1cccc([N+](=O)[O-])c1)NC(=S)Nc1ccc(CN2CCOCC2)cc1,0.4%,?,4.3%,-72.4*,3.0%,?
O=C(Cc1cccs1)N[C@@H]1c2ccccc2CC[C@H]1OCc1ccccc1,·,·,0.2%,-99.3*,·,1.6%
COc1ccc(-c2c(C3C4C=CCCC4(C)C(=O)N3Cc3ccccc3)ccc3ccccc23)cc1 (centres undefined),6.1%,·,·,·,·,·
OC[C@H]1O[C@H](n2cnc3c(N[C@H]4CCC[C@@H]4O)ncnc32)[C@H](O)[C@@H]1O,·,9.2%,·,·,2.4%,·
O=C(Nc1nc2n(n1)C(c1ccc(Cl)cc1)C=C(c1ccccc1)N2)c1ccco1 (centres undefined),·,1.3%[46.1 µM],·,?,4.0%[46.1 µM],-18.0%
CC(C)NC(=O)C1(C)CCN1C(=O)Cc1ccc(-c2ccccc2)cc1 (centres undefined),·,·,·,-33.5,·,-27.6%
Brc1ccc(C[n+]2ccccc2)cc1,·,·,7.94µM*,-3.3,·,1.3%
Cc1cc(OCC(=O)Nc2sc3c(c2C#N)CC(C)(C)NC3(C)C)c(C(C)C)cc1Cl,·,·,3.16µM*,-21.1,·,?
COc1cc(OC)cc(-c2nnc3n2N=C(c2ccc(OC)c(OC)c2)CS3)c1,3.0%,·,·,·,·,·
